Assay results reported in PubChem BioAssay (Tox21).
Records with an inconclusive call do not appear. Calls of active or inactive are those of the source. Unless noted, calls come from the whole dose curve; as a rule, active = well fitted curve in the direction sought with a large enough effect in the repeat runs; inconclusive = weak or mixed curves; inactive = no such curve, though single readings can be large; an effect the other way counts as inactive or inconclusive.

Experiments:
[1] = target: Retinoic acid receptor RXR-alpha (Homo sapiens) (UniProt P19793); test: qHTS assay to identify small molecule agonists of the RXR signaling pathway (AID 1159527; calls by dose curve; note: nearly all actives have a fitted effect of over 35% in size)
Retinoic acid receptor RXR-alpha (Homo sapiens), sequence (P19793 whole entry, looked up): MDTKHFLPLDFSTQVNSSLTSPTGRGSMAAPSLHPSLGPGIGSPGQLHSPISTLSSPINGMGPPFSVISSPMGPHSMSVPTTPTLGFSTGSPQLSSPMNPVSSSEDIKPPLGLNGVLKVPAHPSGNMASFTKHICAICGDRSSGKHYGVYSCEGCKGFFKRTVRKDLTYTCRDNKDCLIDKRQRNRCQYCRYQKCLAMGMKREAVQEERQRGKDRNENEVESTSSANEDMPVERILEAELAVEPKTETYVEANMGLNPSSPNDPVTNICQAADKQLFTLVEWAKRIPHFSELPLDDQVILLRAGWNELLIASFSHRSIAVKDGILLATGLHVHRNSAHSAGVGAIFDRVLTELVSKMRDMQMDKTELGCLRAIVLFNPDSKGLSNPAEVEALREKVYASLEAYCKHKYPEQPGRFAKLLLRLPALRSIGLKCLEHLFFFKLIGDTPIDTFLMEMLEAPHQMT
Procedure, shortened: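 Agonist mode; 9-cis retinoic acid positive control. HEK 293T UAS-bla reporter cells, 2% charcoal-stripped FBS, 16 hr compound exposure at 37 C/5% CO2. LiveBLAzer B/G FRET substrate 2 hr RT; ex 405, em 460/530 nm.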

[2] = qHTS assay to identify small molecule agonists of the RXR signaling pathway - cell viability counter screen (AID 1159529); note: series mostly up to about 77 µM; nearly all actives have a fitted effect of over 50% in size
Procedure, shortened: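 Luminescence from CellTiter-Glo (30 min, RT) measured viability in the same wells as the beta-lactamase reporter readout. Cells: GeneBLAzer RXR-alpha HEK 293T, 2% charcoal-stripped FBS. Compound exposure 16 hr, 37 C.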

[3] = qHTS assay to identify small molecule antagonists of the retinoid acid receptor (RAR) signaling pathway - cell viability counter screen (AID 1159551); note: nearly all actives have a fitted effect of over 35% in size
Procedure, shortened: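 Luminescent ATP quantitation (CellTiter-Glo) gave cell viability in C3RL4 cells exposed to test chemicals for 6 h at 37 C alongside 1 uM final retinol.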

[4] = qHTS assay to identify small molecule antagonists of the estrogen related receptor (ERR) signaling pathway from Tox21 library - cell viability counter screen (AID 1224834); note: nearly all actives have a fitted effect of over 30% in size
Procedure, shortened: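 Fluorescence from CellTiter-Fluor gives the viability read-out, taken 30 min after reagent addition. Before that, ERR cells seeded 6 h earlier were incubated with compounds for 17.5 h at 37 C.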

[5] = target: Luciferin 4-monooxygenase (Photinus pyralis) (UniProt P08659); test: qHTS assay to identify small molecule inhibitors of firefly luciferase (AID 1224835); note: series mostly up to about 120 µM; nearly all actives have a fitted effect of over 25% in size
Luciferin 4-monooxygenase (Photinus pyralis), sequence (P08659 whole entry, looked up): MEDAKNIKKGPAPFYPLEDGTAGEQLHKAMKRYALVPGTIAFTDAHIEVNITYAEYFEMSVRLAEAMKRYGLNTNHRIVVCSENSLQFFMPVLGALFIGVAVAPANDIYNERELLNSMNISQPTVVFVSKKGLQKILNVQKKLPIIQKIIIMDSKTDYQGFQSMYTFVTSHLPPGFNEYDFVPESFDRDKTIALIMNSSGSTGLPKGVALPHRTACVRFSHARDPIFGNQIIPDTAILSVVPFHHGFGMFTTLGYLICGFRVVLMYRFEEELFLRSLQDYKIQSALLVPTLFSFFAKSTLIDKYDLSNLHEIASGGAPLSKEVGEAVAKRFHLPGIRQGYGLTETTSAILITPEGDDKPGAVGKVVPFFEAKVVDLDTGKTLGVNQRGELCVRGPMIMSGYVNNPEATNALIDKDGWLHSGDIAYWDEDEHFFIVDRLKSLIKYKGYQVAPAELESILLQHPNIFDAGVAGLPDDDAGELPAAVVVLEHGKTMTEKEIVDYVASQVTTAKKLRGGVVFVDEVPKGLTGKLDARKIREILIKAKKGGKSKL
Procedure, shortened: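 Biochemical qHTS: compounds run as interplate titrations against purified firefly enzyme, with D-luciferin and ATP each at its KM concentration. Light output recorded by CCD imaging.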

[6] = qHTS assay to identify small molecule agonists of the constitutive androstane receptor (CAR) signaling pathway - cell viability counter screen (AID 1224836); note: series mostly up to about 92 µM; nearly all actives have a fitted effect of over 45% in size
Procedure, shortened: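 Viability read-out: CellTiter-Fluor fluorescence after 23 h compound exposure at 37 C/5% CO2 in double-stable HepG2-CYP2B6-hCAR cells, with PK11195 present at 0.75 uM final; compounds tested in 15-point titration.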

[7] = qHTS assay to identify small molecule antagonists of the constitutive androstane receptor (CAR) signaling pathway - cell viability counter screen (AID 1224837); note: series mostly up to about 92 µM; nearly all actives have a fitted effect of over 45% in size
Procedure, shortened: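 HepG2-CYP2B6-hCAR cells, 2500/well, 4 hr pre-incubation; compound titration, 15 conc.; CITCO 50 nM final; 23 hr, 37 C/5% CO2; CellTiter-Fluor, fluorescence intensity.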

[8] = target: Nuclear receptor subfamily 1 group I member 3 (Homo sapiens) (UniProt Q14994); test: qHTS assay to identify small molecule antagonists of the constitutive androstane receptor (CAR) signaling pathway (AID 1224838);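 note: HepG2 cells stably expressing hCAR with CYP2B6 luciferase reporter stimulated by CITCO; nearly all actives have a fitted effect of over 40% in size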
Nuclear receptor subfamily 1 group I member 3 (Homo sapiens), sequence (Q14994 whole entry, looked up): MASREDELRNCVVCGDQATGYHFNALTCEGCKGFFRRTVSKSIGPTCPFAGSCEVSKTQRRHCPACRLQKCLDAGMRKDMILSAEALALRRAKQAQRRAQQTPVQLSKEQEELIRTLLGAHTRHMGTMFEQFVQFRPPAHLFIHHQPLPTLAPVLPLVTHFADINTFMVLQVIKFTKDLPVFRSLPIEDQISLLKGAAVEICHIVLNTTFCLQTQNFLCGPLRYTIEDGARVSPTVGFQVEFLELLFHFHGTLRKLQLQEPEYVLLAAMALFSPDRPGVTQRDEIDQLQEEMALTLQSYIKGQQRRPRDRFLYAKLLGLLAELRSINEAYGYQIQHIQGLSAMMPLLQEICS
Procedure, shortened: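 HepG2-CYP2B6-hCAR cells; 4 h pre-incubation; cpd (15 conc) + CITCO 50 nM final; 24 h, 37 C/5% CO2; ONE-Glo, luminescence.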

[9] = target: Nuclear receptor subfamily 1 group I member 3 (Homo sapiens) (UniProt Q14994); test: qHTS assay to identify small molecule agonists of the constitutive androstane receptor (CAR) signaling pathway (AID 1224839);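 note: HepG2 cells stably carrying human CAR and a CYP2B6 luciferase reporter; series mostly up to about 92 µM; nearly all actives have a fitted effect of over 15% in size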
Procedure, shortened: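 Luminescence read-out (ONE-Glo, 30 min, room temperature) from double-stable HepG2-CYP2B6-hCAR cells exposed 24 h to 15-point compound series in presence of 0.75 uM PK11195 final.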

[10] = qHTS assay to identify small molecule antagonists of the estrogen related receptor signaling pathway with the pleiotropic PPARgamma coactivator (PGC) from Tox21 10K library - cell viability counter screen (AID 1224840; active = well fitted cell-killing curve with a large enough effect in the repeat runs, not every such curve was filed as active; note: nearly all actives have a fitted effect of over 40% in size)
Procedure, shortened: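 PGC/ERR cells, 2,000/well; 6 h pre-incubation 37 C/5% CO2; cpd in DMSO via pin tool; 17.5 h 37 C; CellTiter-Fluor, 30 min; fluorescence.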

[11] = qHTS assay to identify small molecule antagonists of the estrogen related receptor signaling pathway with the pleiotropic PPARgamma coactivator (PGC) from Tox21 10K library (AID 1224841; call rule not given here; note: series mostly up to about 92 µM; actives are mostly falling curves and most rising ones were filed inactive; nearly all actives have a fitted effect of over 50% in size)
Procedure, shortened: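 PGC/ERR cell line, 2,000 cells/well; 6 h pre-incubation 37 C/5% CO2; compounds (DMSO) pinned in; 18 h, 37 C; One-Glo, 30 min RT; luminescence.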

[12] = qHTS assay to identify small molecule agonists of the estrogen related receptor signaling pathway with the pleiotropic PPARgamma coactivator (PGC) from Tox21 10K library (AID 1224842); note: nearly all actives have a fitted effect of over 15% in size
Procedure, shortened: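 PGC/ERR reporter cell line, 2,000 cells per well, incubated 6 h at 37 C before 23 nL compound in DMSO was added. After 18 h at 37 C, One-Glo luminescence read following 30 min at room temperature.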
% is set by controls: 0 for no effect and ±100 for the full control effect.

Cc1nc2n(c(=O)c1CCN1CCC(c3noc4cc(F)ccc34)CC1)CCC[C@H]2O
inactive: activation [1] 4.51% [at 15.8 µM] | activity change, negative = cytotoxicity [2] -5.89% [at 15.8 µM] | activity change, negative = cytotoxicity [3] 0.276% [at 19 µM] | viability change, negative = cytotoxic [4] 0.131% [at 19 µM] | activity change, negative = inhibition [5] 0.0649% [at 23.6 µM] | viability change, negative = cytotoxic [6] 2.64% [at 19 µM] | activity change, negative = cytotoxicity [7] 1.56% [at 19 µM] | activity, negative = inhibition [8] 20.8% [at 19 µM] | activation [9] -1.43% [at 19 µM] | viability change, negative = cytotoxic [10] 11.2% [at 19 µM] | activity, negative = inhibition [11] -0.225% [at 19 µM]

C[C@@H](Oc1ccc(CNC(=O)c2cccnc2Oc2ccc3c(c2)OCO3)c(F)c1)C(=O)O
inactive: Potency [1] | outcome [2] | outcome [3] | Potency [4] | Potency [5] | Potency [6] | outcome [8] | Potency [9] | outcome [10]

CCOc1cc(NC(C)=O)ccc1C(=O)OC
inactive: Potency [1] | outcome [2] | outcome [3] | Potency [4] | Potency [5] | Potency [6] | Potency [7] | outcome [8] | Potency [9] | outcome [10] | outcome [12]

O=C1c2ccccc2C(=O)N1CCl
inactive: Potency [1] | outcome [2] | outcome [3] | Potency [4] | Potency [5] | Potency [6] | Potency [7] | outcome [8] | Potency [9] | outcome [10] | outcome [12]

O=C(CS(=O)Cc1ccco1)NC/C=C\COc1cc(CN2CCCCC2)ccn1 (stereo not given)
inactive: Potency [1] | outcome [2] | outcome [3] | Potency [4] | Potency [5] | Potency [6] | Potency [7] | outcome [8] | Potency [9] | outcome [10] | outcome [12]

N#Cc1ccc(C(=O)O)cc1
inactive: Potency [1] | outcome [2] | outcome [3] | Potency [4] | Potency [5] | Potency [6] | Potency [7] | outcome [8] | Potency [9] | outcome [10] | outcome [12]

CC/C=C\CC1=C(C)CCC1=O
inactive: Potency [1] | outcome [2] | outcome [3] | Potency [4] | Potency [5] | Potency [6] | Potency [7] | outcome [8] | Potency [9] | outcome [10] | outcome [12]

CN(C)c1ccc(C=O)cc1
inactive: Potency [1] | outcome [2] | outcome [3] | Potency [4] | Potency [5] | Potency [6] | Potency [7] | outcome [8] | Potency [9] | outcome [10] | Potency [11] | outcome [12]

C[C@H](CCC(=O)O)[C@H]1CC[C@H]2[C@@H]3C(=O)C[C@@H]4CC(=O)CC[C@]4(C)[C@H]3CC(=O)[C@]12C
inactive: Potency [1] | outcome [2] | outcome [3] | Potency [4] | Potency [5] | Potency [6] | Potency [7] | outcome [8] | Potency [9] | outcome [10] | Potency [11] | outcome [12]

O=C(O)c1cc(Cl)cc([N+](=O)[O-])c1Cl
inactive: Potency [1] | outcome [2] | outcome [3] | Potency [4] | Potency [5] | Potency [6] | Potency [7] | outcome [8] | Potency [9] | Potency [11]

CN(C)CCOCCO
inactive: Potency [1] | outcome [2] | outcome [3] | Potency [4] | Potency [5] | Potency [6] | Potency [7] | outcome [8] | Potency [9] | outcome [10] | Potency [11]

C=C(C)C(=O)OCC(C)(C)COC(=O)C(=C)C
inactive: Potency [1] | outcome [2] | outcome [3] | Potency [4] | Potency [5] | Potency [6] | Potency [7] | outcome [8] | Potency [9] | outcome [10] | Potency [11] | outcome [12]

CCCCCCCCC(=O)Cl
inactive: Potency [1] | outcome [2] | outcome [3] | Potency [4] | Potency [5] | Potency [6] | Potency [7] | outcome [8] | Potency [9] | outcome [10] | outcome [12]

COC(=O)c1ccccc1C(=O)c1ccc(OCCN2CCCCC2)cc1
inactive: Potency [1] | outcome [2] | outcome [3] | Potency [4] | Potency [5] | Potency [6] | Potency [7] | outcome [8] | Potency [9] | outcome [10] | outcome [12]

C[Si](C)=O
inactive: activation [1] 8.36% [at 6.98 µM] | activity change, negative = cytotoxicity [2] 0.062% [at 6.97 µM] | activity change, negative = cytotoxicity [3] 3.8% [at 8.39 µM] | viability change, negative = cytotoxic [4] 2.07% [at 8.39 µM] | activity change, negative = inhibition [5] 5.26% [at 10.5 µM] | viability change, negative = cytotoxic [6] 2.34% [at 8.39 µM] | activity change, negative = cytotoxicity [7] 1.39% [at 8.39 µM] | activity, negative = inhibition [8] -3.72% [at 8.39 µM] | activation [9] -0.11% [at 8.39 µM] | viability change, negative = cytotoxic [10] 10.2% [at 8.39 µM] | activity, negative = inhibition [11] -4.65% [at 8.39 µM] | activation [12] -1.46% [at 8.39 µM]

Cc1cc(Cl)c(C)cc1Cl
inactive: Potency [1] | outcome [2] | outcome [3] | Potency [4] | Potency [5] | Potency [6] | Potency [7] | outcome [8] | Potency [9] | outcome [10] | outcome [12]

O=C(O)Cc1ccc(Cl)cc1Cl
inactive: Potency [1] | outcome [2] | outcome [3] | Potency [4] | Potency [5] | Potency [6] | Potency [7] | outcome [10]

COc1ccc(Br)c(C)c1
inactive: Potency [1] | outcome [2] | outcome [3] | Potency [4] | Potency [5] | Potency [6] | Potency [7] | outcome [8] | Potency [9] | outcome [10] | Potency [11]

Cc1cccc2nccnc12
inactive: Potency [1] | outcome [2] | outcome [3] | Potency [4] | Potency [5] | Potency [6] | Potency [7] | outcome [10]

CCNC(=O)C1CC(C)CCC1C(C)C (stereo not given)
inactive: Potency [1] | outcome [2] | outcome [3] | Potency [4] | Potency [5] | Potency [6] | Potency [7] | outcome [8] | Potency [9] | outcome [10] | outcome [12]

CCCC(=O)C(C)=O
inactive: Potency [1] | outcome [2] | outcome [3] | Potency [4] | Potency [5] | Potency [6] | Potency [7] | outcome [8] | Potency [9] | outcome [10] | outcome [12]

O=C1CCCC(=O)O1
inactive: Potency [1] | outcome [2] | outcome [3] | Potency [4] | Potency [5] | Potency [6] | outcome [8] | Potency [9] | outcome [10]
